Laboratory results as given in PubChem BioAssay AID1159580 (chemical genetic matrix, 2015).
Out of some 5,500 compounds screened, about 2,000 (36%) were called active. Inconclusive results (about 18%) are left out. The list shows a part of the results. Unmarked numbers belong to inactive results. No stated cut-off is given here; in the data, active means normalized growth mostly below about 0.91 (no sharp cut-off); inconclusive means no clear call, values can overlap the other calls; inactive means mostly above about 0.92.

Test: chemical genetic growth profiling, strain panel (AID 1159580);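 further: tested at 20 µM; growth read once vehicle control cultures reached saturation at 30 °C; 1 = growth at the plate median or of vehicle wells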
Conditions: growth OD
[1] = S. cerevisiae deletion strains, locus YAL013W, strain DEP1, stronger effect = lower value
[2] = S. cerevisiae deletion strains, locus YBR229C, strain ROT2, stronger effect = lower value
[3] = S. cerevisiae deletion strains, locus YCL061C, strain MRC1, stronger effect = lower value
[4] = S. cerevisiae deletion strains, locus YDL101C, strain DUN1, stronger effect = lower value
[5] = S. cerevisiae deletion strains, locus YDL134C, strain PPH21, stronger effect = lower value
[6] = S. cerevisiae deletion strains, locus YDR150W, strain NUM1, stronger effect = lower value
[7] = S. cerevisiae deletion strains, locus YEL061C, strain CIN8, stronger effect = lower value
[8] = S. cerevisiae deletion strains, locus YGR078C, strain PAC10, stronger effect = lower value
[9] = S. cerevisiae deletion strains, locus YHR030C, strain SLT2, stronger effect = lower value
[10] = S. cerevisiae deletion strains, locus YHR087W, strain rtc3, stronger effect = lower value
[11] = S. cerevisiae deletion strains, locus YJR043C, strain POL32, stronger effect = lower value
[12] = S. cerevisiae deletion strains, locus YJR075W, strain HOC1, stronger effect = lower value
[13] = S. cerevisiae deletion strains, locus YKL190W, strain CNB1, stronger effect = lower value
[14] = S. cerevisiae deletion strains, locus YLR039C, strain RIC1, stronger effect = lower value
[15] = S. cerevisiae deletion strains, locus YLR058C, strain SHM2 (second series), stronger effect = lower value
[16] = S. cerevisiae deletion strains, locus YLR085C, strain ARP6, stronger effect = lower value
[17] = S. cerevisiae deletion strains, locus YLR262C, strain YPT6, stronger effect = lower value
[18] = S. cerevisiae deletion strains, locus YML094W, strain GIM5, stronger effect = lower value
[19] = S. cerevisiae deletion strains, locus YMR219W, strain ESC1, stronger effect = lower value
[20] = S. cerevisiae deletion strains, locus YMR263W, strain SAP30, stronger effect = lower value
[21] = S. cerevisiae deletion strains, locus YMR307W, strain GAS1, stronger effect = lower value
[22] = S. cerevisiae deletion strains, locus YNL153C, strain GIM3, stronger effect = lower value
[23] = S. cerevisiae deletion strains, locus YNL298W, strain CLA4 (second series), stronger effect = lower value
[24] = S. cerevisiae deletion strains, locus YNL322C, strain KRE1, stronger effect = lower value
[25] = S. cerevisiae deletion strains, locus YNR030W, strain Alg12, stronger effect = lower value
[26] = S. cerevisiae deletion strains, locus YPL055C, strain LGE1, stronger effect = lower value
[27] = S. cerevisiae deletion strains, locus YPL241C, strain CIN2, stronger effect = lower value
[28] = S. cerevisiae deletion strains, locus YPR135W, strain CTF4, stronger effect = lower value
[29] = S. cerevisiae strains, strain wild type, stronger effect = lower value
[30] = S. cerevisiae deletion strains, locus YJL187C, strain SWE1, stronger effect = lower value
[31] = S. cerevisiae deletion strains, locus YOL006C, strain TOP1, stronger effect = lower value

## Cc1ccc(-c2csc(-c3ccc(Oc4ccc(C(F)(F)F)cn4)cc3)n2)c(C)c1
[1]
  normalized growth: 0.995
[2]
  normalized growth: 1
[3]
  normalized growth: 1.02
[4]
  normalized growth: 1.03
[5]
  normalized growth: 0.992
[6]
  normalized growth: 1.01
[7]
  normalized growth: 1
[8]
  normalized growth: 1.01
S. cerevisiae deletion strains, locus YGR229C, strain SMI1, stronger effect = lower value
  normalized growth: 0.996
[9]
  normalized growth: 1.06
[10]
  normalized growth: 0.995
[11]
  normalized growth: 1.01
[12]
  normalized growth: 1.03
[13]
  normalized growth: 0.993
[14]
  normalized growth: 1.03
[15]
  normalized growth: 1
[16]
  normalized growth: 1.17
[17]
  normalized growth: 0.996
[18]
  normalized growth: 1
[19]
  normalized growth: 0.998
[20]
  normalized growth: 1.03
[21]
  normalized growth: 1.24
[22]
  normalized growth: 1.02
[23]
  normalized growth: 1
[24]
  normalized growth: 1
[25]
  normalized growth: 1
[26]
  normalized growth: 1.01
[27]
  normalized growth: 1.03
[28]
  normalized growth: 0.966
[29]
  normalized growth: 0.988

## N#Cc1ccc(-c2csc(-c3ccc(Oc4ccc(C(F)(F)F)cn4)cc3)n2)cc1
[1]
  normalized growth: 0.98
[2]
  normalized growth: 1
[3]
  normalized growth: 1.01
[4]
  normalized growth: 1.03
[5]
  normalized growth: 0.986
[6]
  normalized growth: 1.01
[7]
  normalized growth: 1.01
[8]
  normalized growth: 0.996
[9]
  normalized growth: 1.03
[10]
  normalized growth: 0.984
[30]
  normalized growth: 1
[11]
  normalized growth: 1.01
[12]
  normalized growth: 1.03
[13]
  normalized growth: 1.01
[14]
  normalized growth: 0.974
[15]
  normalized growth: 1
[16]
  normalized growth: 1.14
[17]
  normalized growth: 0.974
[18]
  normalized growth: 0.99
[19]
  normalized growth: 1
[20]
  normalized growth: 1.03
[21]
  normalized growth: 1.32
[22]
  normalized growth: 1.02
[23]
  normalized growth: 1
[24]
  normalized growth: 0.994
[25]
  normalized growth: 1
[31]
  normalized growth: 1.05
[26]
  normalized growth: 0.998
[27]
  normalized growth: 1.33 [resistant] (active)
[28]
  normalized growth: 0.88
[29]
  normalized growth: 0.99

## C/C(=N/NC(=S)Nc1ccc(C(C)C)cc1)c1ccco1
[1]
  normalized growth: 0.906 (active)
[2]
  normalized growth: 0.859 (active)
[3]
  normalized growth: 0.909 (active)
[4]
  normalized growth: 0.905
[5]
  normalized growth: 0.629 (active)
[6]
  normalized growth: 0.805
[7]
  normalized growth: 0.433 (active)
[8]
  normalized growth: 0.864 (active)
[9]
  normalized growth: 0.242 (active)
[10]
  normalized growth: 0.817 (active)
[30]
  normalized growth: 0.866 (active)
[11]
  normalized growth: 0.937
[12]
  normalized growth: 0.879 (active)
[13]
  normalized growth: 0.583 (active)
[14]
  normalized growth: 0.487 (active)
[15]
  normalized growth: 0.967
[16]
  normalized growth: 0.158 (active)
[17]
  normalized growth: 0.617 (active)
[18]
  normalized growth: 0.687 (active)
[19]
  normalized growth: 0.93 (active)
[20]
  normalized growth: 0.892 (active)
[21]
  normalized growth: 0.376 (active)
[22]
  normalized growth: 0.875 (active)
[23]
  normalized growth: 0.437 (active)
[24]
  normalized growth: 0.991
[25]
  normalized growth: 0.609 (active)
[31]
  normalized growth: 0.17 (active)
[26]
  normalized growth: 0.847
[27]
  normalized growth: 0.516 (active)
[28]
  normalized growth: 0.398 (active)
[29]
  normalized growth: 0.741 (active)

## O/N=C(/c1ccc(Cl)cc1)c1cc2ccccc2o1
S. cerevisiae deletion strains, locus YAR019C, strain CDC15, stronger effect = lower value
  normalized growth: 0.936
S. cerevisiae deletion strains, locus YBL105C, strain PKC1, stronger effect = lower value
  normalized growth: 0.946
S. cerevisiae deletion strains, locus YBR135W, strain CKS1, stronger effect = lower value
  normalized growth: 0.939
S. cerevisiae deletion strains, locus YBR136W, strain MEC1, stronger effect = lower value
  normalized growth: 0.945
S. cerevisiae deletion strains, locus YBR160W, strain CDC28, stronger effect = lower value
  normalized growth: 0.957
S. cerevisiae deletion strains, locus YDL017W, strain CDC7, stronger effect = lower value
  normalized growth: 0.946
S. cerevisiae deletion strains, locus YDL028C, strain MPS1, stronger effect = lower value
  normalized growth: 0.948
[4]
  normalized growth: 0.964
S. cerevisiae deletion strains, locus YDL108W, strain KIN28, stronger effect = lower value
  normalized growth: 0.943
S. cerevisiae deletion strains, locus YDL132W, strain cdc53, stronger effect = lower value
  normalized growth: 0.962
S. cerevisiae deletion strains, locus YDL214C, strain PRR2, stronger effect = lower value
  normalized growth: 0.887
S. cerevisiae deletion strains, locus YDR052C, strain DBF4, stronger effect = lower value
  normalized growth: 0.93
S. cerevisiae deletion strains, locus YDR054C, strain cdc34, stronger effect = lower value
  normalized growth: 0.947
S. cerevisiae deletion strains, locus YDR226W, strain ADK1, stronger effect = lower value
  normalized growth: 0.916
S. cerevisiae deletion strains, locus YDR477W, strain SNF1, stronger effect = lower value
  normalized growth: 0.847
S. cerevisiae deletion strains, locus YER123W, strain YCK3, stronger effect = lower value
  normalized growth: 0.883
S. cerevisiae deletion strains, locus YER133W, strain GLC7, stronger effect = lower value
  normalized growth: 0.813
S. cerevisiae deletion strains, locus YFL009W, strain cdc4, stronger effect = lower value
  normalized growth: 0.963
S. cerevisiae deletion strains, locus YFL029C, strain CAK1, stronger effect = lower value
  normalized growth: 0.94
S. cerevisiae deletion strains, locus YFR003C, strain YPI1, stronger effect = lower value
  normalized growth: 0.943
S. cerevisiae deletion strains, locus YFR019W, strain FAB1, stronger effect = lower value
  normalized growth: 0.904
S. cerevisiae deletion strains, locus YFR028C, strain CDC14, stronger effect = lower value
  normalized growth: 0.956
S. cerevisiae deletion strains, locus YGR040W, strain KSS1, stronger effect = lower value
  normalized growth: 0.852
S. cerevisiae deletion strains, locus YGR052W, strain FMP48, stronger effect = lower value
  normalized growth: 0.789
S. cerevisiae deletion strains, locus YGR092W, strain DBF2, stronger effect = lower value
  normalized growth: 0.748
[9]
  normalized growth: 0.526 (active)
S. cerevisiae deletion strains, locus YHR079C, strain IRE1, stronger effect = lower value
  normalized growth: 0.851
S. cerevisiae deletion strains, locus YHR082C, strain KSP1, stronger effect = lower value
  normalized growth: 0.877
S. cerevisiae deletion strains, locus YHR205W, strain SCH9, stronger effect = lower value
  normalized growth: 0.675
S. cerevisiae deletion strains, locus YIL147C, strain SLN1, stronger effect = lower value
  normalized growth: 0.943
S. cerevisiae deletion strains, locus YJL095W, strain BCK1, stronger effect = lower value
  normalized growth: 0.403 (active)
S. cerevisiae deletion strains, locus YJL128C, strain PBS2, stronger effect = lower value
  normalized growth: 0.893
S. cerevisiae deletion strains, locus YJL157C, strain FAR1, stronger effect = lower value
  normalized growth: 0.872
S. cerevisiae deletion strains, locus YJR016C, strain ILV3, stronger effect = lower value
  normalized growth: 0.941
S. cerevisiae deletion strains, locus YJR066W, strain TOR1 (second series), stronger effect = lower value
  normalized growth: 0.848
S. cerevisiae deletion strains, locus YJR066W, strain TOR1, stronger effect = lower value
  normalized growth: 0.797
S. cerevisiae deletion strains, locus YKL048C, strain ELM1, stronger effect = lower value
  normalized growth: 0.923
S. cerevisiae deletion strains, locus YKL067W, strain YNK1, stronger effect = lower value
  normalized growth: 0.893
S. cerevisiae deletion strains, locus YKL101W, strain HSL1, stronger effect = lower value
  normalized growth: 0.916
S. cerevisiae deletion strains, locus YKL193C, strain SDS22, stronger effect = lower value
  normalized growth: 0.93
S. cerevisiae deletion strains, locus YKL203C, strain TOR2, stronger effect = lower value
  normalized growth: 0.622 (active)
S. cerevisiae deletion strains, locus YLR113W, strain HOG1, stronger effect = lower value
  normalized growth: 0.915
S. cerevisiae deletion strains, locus YLR133W, strain CKI1, stronger effect = lower value
  normalized growth: 0.863
S. cerevisiae deletion strains, locus YLR403W, strain SFP1, stronger effect = lower value
  normalized growth: 0.614 (active)
S. cerevisiae deletion strains, locus YML070W, strain DAK1, stronger effect = lower value
  normalized growth: 0.868
S. cerevisiae deletion strains, locus YMR001C, strain CDC5, stronger effect = lower value
  normalized growth: 0.936
S. cerevisiae deletion strains, locus YMR205C, strain PFK2 (second series), stronger effect = lower value
  normalized growth: 0.862
S. cerevisiae deletion strains, locus YMR277W, strain FCP1, stronger effect = lower value
  normalized growth: 0.933
S. cerevisiae deletion strains, locus YNL006W, strain LST8, stronger effect = lower value
  normalized growth: 0.945
S. cerevisiae deletion strains, locus YNL020C, strain ARK1, stronger effect = lower value
  normalized growth: 0.82
S. cerevisiae deletion strains, locus YNL161W, strain CBK1, stronger effect = lower value
  normalized growth: 0.942
S. cerevisiae deletion strains, locus YNL183C, strain NPR1, stronger effect = lower value
  normalized growth: 0.784
S. cerevisiae deletion strains, locus YNL207W, strain RIO2, stronger effect = lower value
  normalized growth: 0.935
S. cerevisiae deletion strains, locus YNL222W, strain SSU72, stronger effect = lower value
  normalized growth: 0.947
S. cerevisiae deletion strains, locus YNL307C, strain MCK1 (second series), stronger effect = lower value
  normalized growth: 0.902
S. cerevisiae deletion strains, locus YOL078W, strain AVO1, stronger effect = lower value
  normalized growth: 0.937
S. cerevisiae deletion strains, locus YOL136C, strain PFK27, stronger effect = lower value
  normalized growth: 0.865
S. cerevisiae deletion strains, locus YOR061W, strain CKA2, stronger effect = lower value
  normalized growth: 0.87
S. cerevisiae deletion strains, locus YOR119C, strain RIO1, stronger effect = lower value
  normalized growth: 0.848
S. cerevisiae deletion strains, locus YOR231W, strain MKK1, stronger effect = lower value
  normalized growth: 0.964
S. cerevisiae deletion strains, locus YOR329C, strain SCD5, stronger effect = lower value
  normalized growth: 0.946
S. cerevisiae deletion strains, locus YPL031C, strain PHO85, stronger effect = lower value
  normalized growth: 0.84
S. cerevisiae deletion strains, locus YPL153C, strain RAD53, stronger effect = lower value
  normalized growth: 0.841
S. cerevisiae deletion strains, locus YPL204W, strain HRR25, stronger effect = lower value
  normalized growth: 0.807
S. cerevisiae deletion strains, locus YPL209C, strain IPL1, stronger effect = lower value
  normalized growth: 0.941
S. cerevisiae deletion strains, locus YPL256C, strain CLN2, stronger effect = lower value
  normalized growth: 0.917
S. cerevisiae deletion strains, locus YPR025C, strain CCL1, stronger effect = lower value
  normalized growth: 0.948
S. cerevisiae deletion strains, locus YPR106W, strain ISR1, stronger effect = lower value
  normalized growth: 0.946
S. cerevisiae deletion strains, locus YPR111W, strain DBF20, stronger effect = lower value
  normalized growth: 0.951
S. cerevisiae deletion strains, strain NNK1, stronger effect = lower value
  normalized growth: 0.946
S. cerevisiae deletion strains, strain TSCII, stronger effect = lower value
  normalized growth: 0.939
